Measured values published in the supplement of paper PMC6555819.

Legend:
Test in all cases: PBM binding z-score (relative to random genomic background probes); higher = stronger binding; sequences stand for … in GC…GCGATTGACAGCGTAGAATGAAGG
[1] = system: PPARg:RXRa DBDmut IVT, anti-RXR (DBD mutation: RXRa K156A/R161A, NR concentration 270 nM, RXRa partner concentration 90 nM)
Outline: (§1)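 The probes on custom Agilent 4×180K protein-binding microarrays were double-stranded, with 34-nt variable regions bearing direct-repeat seeds, single-nucleotide variants, half-site ablations and random human genomic background sequences. Incubation lasted 1 h with ligand-free nuclear receptor dimers in PBS pH 7.4, 2% milk, 0.02% Triton X-100, 1 mM DTT, 0.2 mg/mL BSA and 0.4 mg/ml salmon testes DNA. Antibodies against each partner (one per run) detected bound dimers, and fluorescence scans were regression-normalized. Binding z-scores take the random background probes as reference.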

[2] = system: PPARg:RXRa IVT, anti-PPARg (NR concentration 270 nM, RXRa partner concentration 90 nM)
Outline: as §1

[3] = system: PPARg DBDmut:RXRa IVT, anti-PPARg (DBD mutation: PPARg1 K132A/R137A, NR concentration 270 nM, RXRa partner concentration 90 nM)
Outline: as §1

[4] = system: PPARg DBDmut IVT, anti-PPARg (DBD mutation: PPARg1 K132A/R137A, NR concentration 270 nM)
Outline: as §1

[5] = system: PPARg homodimer (NR concentration 180 nM)
Outline: as §1

[6] = system: PXR:RXRa (NR concentration 270 nM, RXRa partner concentration 90 nM)
Outline: as §1

[7] = system: PXR homodimer (NR concentration 270 nM)
Outline: as §1

[8] = system: RARa:RXR (NR concentration 270 nM, RXRa partner concentration 90 nM)
Outline: as §1

[9] = system: RARa homodimer (NR concentration 270 nM)
Outline: as §1

[10] = system: RARb:RXRa (NR concentration 270 nM, RXRa partner concentration 90 nM)
Outline: as §1

Sequence	PBM binding z-score [1]	PBM binding z-score [2]	PBM binding z-score [3]	PBM binding z-score [4]	PBM binding z-score [5]	PBM binding z-score [6]	PBM binding z-score [7]	PBM binding z-score [8]	PBM binding z-score [9]	PBM binding z-score [10]
CCTACTGGGCCATTCAGAGGTCATGGATCATATG	4.14	4.64	0.856	0.389	2.93	4.92	0.765	5.46	0.962	3.19
CTCGAAAGATCGTGCTCAGGTGAGTATACCAAAC	-0.285	-0.0174	-0.0381	0.428	0.0271	-0.467	-0.289	-0.00355	-0.239	-0.0571
ATCTCTAGGTACCCAAGTTCAGTGAATGCCGAAC	0.72	1.02	0.772	0.793	0.883	1.76	1.62	0.698	0.262	1
ATACCAAGGTGATCGTGAGGTCATTGATACTAAC	0.662	2.58	0.666	0.349	2.35	5.39	4.33	4.55	0.789	3.25
AGAACGAGGGCACGCTGAGTTGATATCAGAGTAG	4.16	3.89	0.683	-0.135	0.168	1.44	0.106	0.865	-0.122	2.5
ACTATTAGTTGAGACGCGGGCAACCGATAGGTTG	-0.288	-0.175	0.481	0.188	-0.291	-0.299	-0.208	-0.588	-0.0314	0.15
ATCTCTAGGTAAGACTCAGTTCAGCGAAGAACGC	1.67	1.01	0.389	0.673	0.96	0.943	1.37	0.477	1.01	0.277
ATCGAAAGGTCGACGAGGTGAGTCTACACCGTTT	0.545	2.03	1.28	0.606	1.13	3.31	0.495	3.84	0.442	3.98
AATACAGGGTCATCGTAGGCCAGAGTACGCACAG	2.76	4.32	1.59	1.19	1.96	4.94	0.48	4.82	0.854	4.37
GCGACTGGGTCATCAGCAGGTTACCATAACTTAA	5.38	5.94	0.513	-0.691	1.31	2.22	-0.585	3.39	-0.469	3.23
CAAACTAGGTCAAGAGGTCAAAGCCCGCTTCCCG	8.12	8.64	4.39	2.45	7.29	6.42	1.66	7.68	2.35	5.54
GCTCGGAGGACAAGGTGAGAGCTTTGTCCGTAGA	-0.575	0.359	-0.51	-0.882	-0.374	-0.472	-0.908	-0.166	-1.13	1.52
CCTAGCAGGCCAATCTCGGTCACTCAAGGCTTGA	1.96	1.29	-0.633	-1.57	0.0271	-0.17	-0.412	0.0359	-0.713	1.34
CCGATTGGGGCAAAGGTTACCATACTCAGTACGA	2.91	4.24	0.329	0.0522	1.15	2.32	-0.232	3.81	-0.223	2.31
GCGTGTAGATCAAGGTTAAGAAAGACTAAGCTAA	-0.0954	0.359	-0.293	-0.542	0.178	0.409	0.176	1.16	-0.389	0.791
ATCGAAAGGTCGAAGGTGAATATACCCACCCGAA	0.205	2.75	0.488	1.25	2.07	3.5	0.328	5.15	0.699	4.04
GCGACTGGGGCAAAGCAGGTTACCTTAAGGTTGG	4.98	3.47	-0.487	-1.22	-0.599	0.288	-0.563	0.523	-0.791	0.877
TCTGCTAGGTCAACTATGGTCAGCTAATCTGCTA	3.77	4.24	0.825	0.277	1.55	2.47	-0.42	2.76	0.288	4.38
CAGACTAGGTCAAGGTCAAAGTCGGTTTGTGCCA	7.69	7.9	3.1	0.467	3.79	5.16	1.76	5.07	1.4	5.05
ACTATTAGTTGAGACGAGGGCAGCCGATAGGTTG	0.368	0.416	0.598	0.645	0.479	0.456	-0.0477	0.335	0.445	0.854
CCTTACGGGTCAAGGTTATAGCTCGGGTGGTACG	2.32	3.66	0.883	-0.415	1.91	3.16	0.16	3.72	0.652	4.12
CAGCCTAGGTCGGGGCCAGTATAGGAGGAACGTT	-0.532	-0.678	-0.979	-1.04	-0.152	-0.445	-0.795	-0.269	-1.01	1.02
CAAACTAGGTCACGAAAGGACAAAGTCGAATGAC	8.65	9.28	5.83	2.82	2.7	4.22	0.691	3.22	1.93	4.54
CCTACTGGGACACGAAAGGTCATTGATTCAGTGA	5.93	5.78	0.301	-0.131	2.99	4.91	2.47	4.98	1.59	4.06
